Common to all, as to assay: modulators of BK channel variants, profiling panel, selectivity assay, cell-based, U2OS BacMam, thallium flux, beta subunits (AID 1259406);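 note: initial slope of Thallos dye fluorescence rise after thallium is added; log ratio against the mean of 0.3% DMSO vehicle wells on the same plate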
The test system of one assay is F380Y/beta2Delta. To be noted: at 30 µM.
For another assay, the system named is F380Y/beta4. To be noted: at 30 µM.
Assay [1] has as its target Calcium-activated potassium channel subunit alpha-1 (Homo sapiens) + Leucine-rich repeat-containing protein 26 (Homo sapiens) (UniProt Q12791+Q2I0M4). To be noted: F380Y/Slo1WT/gamma1, at 30 µM.
In a further assay the test system is R275C. To be noted: at 30 µM.
In the next assay the test system is R275C/beta1. Particulars: at 30 µM.
The test system of another assay is R275C/beta2Delta. To be noted: at 30 µM.
The next assay concerns R275C/beta4. Particulars: at 30 µM.
A further assay deals with R275C/Slo1WT/beta2. To be noted: at 30 µM.

A number with no mark means an inactive call. Activity calls are given as the source filed them.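 Rule for the calls: active = thallium flux through the channel raised or lowered by more than 3 SD from vehicle-only wells, actives on both sides; inactive = the rest.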

Calcium-activated potassium channel subunit alpha-1 (Homo sapiens) + Leucine-rich repeat-containing protein 26 (Homo sapiens), sequence (Q2I0M4 whole entry, looked up, one chain of several): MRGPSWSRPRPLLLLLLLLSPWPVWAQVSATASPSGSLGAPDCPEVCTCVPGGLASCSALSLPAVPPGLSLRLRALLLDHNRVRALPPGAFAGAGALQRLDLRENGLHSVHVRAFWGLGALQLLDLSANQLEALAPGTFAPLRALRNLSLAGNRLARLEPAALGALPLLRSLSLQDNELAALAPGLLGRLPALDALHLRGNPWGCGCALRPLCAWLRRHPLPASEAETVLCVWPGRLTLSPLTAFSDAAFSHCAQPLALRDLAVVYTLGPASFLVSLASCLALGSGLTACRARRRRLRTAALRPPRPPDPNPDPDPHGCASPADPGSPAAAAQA

For `CNCC(O)c1ccc(O)c(O)c1` (stereo not given), the log fold change Tl+ flux is 0.0367 with F380Y/beta2Delta; -0.0084 in the assay on F380Y/beta4; 0.0503 in assay [1]; 0.0399 in the assay on R275C; -0.0203 with R275C/beta1; -0.0287 in the assay with R275C/beta2Delta. Also, the figures for the log fold change Tl+ flux in the assay with R275C/beta4 and with R275C/Slo1WT/beta2 were -0.0313 and -0.0974, respectively.
Regarding `C#C[C@]1(O)CC[C@H]2[C@@H]3CCc4cc(OC)ccc4[C@H]3CC[C@@]21C`, the log fold change Tl+ flux is -0.0353 in the assay on F380Y/beta2Delta; 0.0115 with F380Y/beta4; -0.0403 in assay [1]; -0.0453 with R275C; 0.019 in the assay with R275C/beta1; -0.00738 with R275C/beta2Delta. The results for the log fold change Tl+ flux with R275C/beta4 and with R275C/Slo1WT/beta2 were 0.00852 and -0.04, respectively.
On to `CN(C)CC/C=C1/c2ccccc2COc2ccc(CC(=O)O)cc21`, for which the log fold change Tl+ flux in the assay with F380Y/beta2Delta was 0.053; in the assay on F380Y/beta4, 0.0784; in assay [1], 0.00396; with R275C, -0.0501; in the assay on R275C/beta1, 0.0368; in the assay on R275C/beta2Delta, 0.00503. Besides, the log fold change Tl+ flux with R275C/beta4 is 0.0335; in the assay on R275C/Slo1WT/beta2, 0.0239.
Turning to `C#C[C@]1(O)CC[C@H]2[C@@H]3[C@H](C)CC4=C(CCC(=O)C4)[C@H]3CC[C@@]21C`, the log fold change Tl+ flux with F380Y/beta2Delta was 0.02; with F380Y/beta4, 0.0383; in assay [1], 0.094 (active); in the assay with R275C, -0.0625; with R275C/beta1 it was 0.155 (active); with R275C/beta2Delta, 0.0649. In addition, the results for the log fold change Tl+ flux with R275C/beta4 and in the assay with R275C/Slo1WT/beta2 were 0.0734 and 0.0272, respectively.
As to `CC1(C)O[C@@H]2C[C@H]3[C@@H]4C[C@H](F)C5=CC(=O)C=C[C@]5(C)[C@@]4(F)[C@@H](O)C[C@]3(C)[C@]2(C(=O)CO)O1`, the log fold change Tl+ flux is 0.13 (active) in the assay with F380Y/beta2Delta; 0.186 (active) in the assay on F380Y/beta4; 0.0484 in assay [1]; 0.0785 in the assay with R275C; 0.14 (active) in the assay with R275C/beta1; 0.157 (active) in the assay with R275C/beta2Delta. For the same compound, the results for the log fold change Tl+ flux with R275C/beta4 and in the assay on R275C/Slo1WT/beta2 were 0.0574 and 0.0265, respectively.
Regarding `COc1cc(C(=O)NS(=O)(=O)c2ccccc2C)ccc1Cc1cn(C)c2ccc(NC(=O)OC3CCCC3)cc12`, the log fold change Tl+ flux in the assay on F380Y/beta2Delta is 0.327 (active); in the assay with F380Y/beta4 it was 0.428 (active); in assay [1] it was 0.314 (active); in the assay on R275C, -0.0565; in the assay on R275C/beta1 it was 0.581 (active); with R275C/beta2Delta, 0.38 (active). Besides, the log fold change Tl+ flux in the assay on R275C/beta4 was 0.546 (active); with R275C/Slo1WT/beta2 it was 0.0699.
With `CC1(C)S[C@@H]2[C@H](N=CN3CCCCCC3)C(=O)N2[C@H]1C(=O)O`, the log fold change Tl+ flux in the assay with F380Y/beta2Delta was -0.0627; in the assay with F380Y/beta4, -0.00589; in assay [1], -0.0112; in the assay on R275C, 0.00945; in the assay on R275C/beta1, 0.0251; with R275C/beta2Delta it was 0.116 (active). Further, the results for the log fold change Tl+ flux with R275C/beta4 and with R275C/Slo1WT/beta2 were -0.0211 and -0.0045, respectively.
In the case of `CN1[C@@H]2CC[C@H]1CC(OC(=O)c1c[nH]c3ccccc13)C2` (stereo not given in full), the log fold change Tl+ flux in the assay with F380Y/beta2Delta is 0.0725; in the assay on F380Y/beta4, 0.0611; in assay [1] it was -0.0185; with R275C it was -0.064; in the assay with R275C/beta1 it was 0.026; in the assay on R275C/beta2Delta, 0.045. For the same compound, the log fold change Tl+ flux is 0.0432 in the assay on R275C/beta4 and 0.00303 in the assay on R275C/Slo1WT/beta2.
As to `NS(=O)(=O)c1cc(C(=O)O)c(NCc2ccco2)cc1Cl`, the log fold change Tl+ flux in the assay with F380Y/beta2Delta was -0.0211; with F380Y/beta4 it was 0.0269; in assay [1], -0.028; in the assay on R275C, -0.0468; with R275C/beta1, -0.0154; with R275C/beta2Delta, -0.0184. Besides, the log fold change Tl+ flux is 0.000317 with R275C/beta4 and 0.0743 in the assay on R275C/Slo1WT/beta2.
Take `COC(=O)C1=C(C)NC(C)=C(C(=O)OC(C)C)C1c1cccc2nonc12` (stereo not given): the log fold change Tl+ flux in the assay on F380Y/beta2Delta is -0.0966; with F380Y/beta4, -0.107 (active); in assay [1], 0.00177; with R275C, -0.0742; in the assay with R275C/beta1 it was -0.015; with R275C/beta2Delta, -0.0967. Besides, the log fold change Tl+ flux was -0.00531 in the assay with R275C/beta4 and -0.0356 in the assay on R275C/Slo1WT/beta2.
Regarding `CC(C)(C(=O)c1cccnc1)c1cccnc1`, the log fold change Tl+ flux in the assay on F380Y/beta2Delta is -0.0492; in the assay on F380Y/beta4, -0.00737; in assay [1], -0.0176; in the assay on R275C, -0.0634; in the assay on R275C/beta1, 0.0377; in the assay with R275C/beta2Delta, -0.0241. Further, the log fold change Tl+ flux in the assay on R275C/beta4 was 0.0328; with R275C/Slo1WT/beta2, 0.0667.
Turning to `COc1ccc(CN2CCN(C(c3ccc(F)cc3)c3ccc(F)cc3)CC2)c(OC)c1OC`, the log fold change Tl+ flux with F380Y/beta2Delta was -0.015; with F380Y/beta4, 0.0162; in assay [1] it was -0.00669; in the assay on R275C it was -0.0264; in the assay on R275C/beta1 it was -0.0636; with R275C/beta2Delta it was -0.0699. In addition, the log fold change Tl+ flux with R275C/beta4 was 0.0197; in the assay with R275C/Slo1WT/beta2 it was -0.00919.
Regarding `Nc1nnc(-c2cccc(Cl)c2Cl)c(N)n1`, the log fold change Tl+ flux with F380Y/beta2Delta was -0.0167; in the assay with F380Y/beta4, -0.0171; in assay [1] it was 0.000443; with R275C, 0.00303; in the assay on R275C/beta1, 0.00854; in the assay on R275C/beta2Delta, 0.0465. In addition, the values for the log fold change Tl+ flux with R275C/beta4 and in the assay on R275C/Slo1WT/beta2 were -0.0247 and -0.000749, respectively.
For the compound `CC(C(=O)O)c1ccc(CC2CCCC2=O)cc1` (stereo not given), the log fold change Tl+ flux with F380Y/beta2Delta is -0.0349; with F380Y/beta4, -0.0649; in assay [1], -0.0398; in the assay on R275C, -0.0259; with R275C/beta1, 0.00328; in the assay with R275C/beta2Delta it was 0.0267. For the same compound, the log fold change Tl+ flux in the assay with R275C/beta4 is -0.000172; in the assay with R275C/Slo1WT/beta2, 0.00782.
With `CC(Oc1c(Cl)cccc1Cl)C1=NCCN1` (stereo not given), the log fold change Tl+ flux is -0.00369 in the assay with F380Y/beta2Delta; 0.0154 with F380Y/beta4; 0.00177 in assay [1]; -0.0395 in the assay with R275C; 0.0393 with R275C/beta1; 0.00761 in the assay with R275C/beta2Delta. Further, the log fold change Tl+ flux is 0.0269 with R275C/beta4 and 0.0415 in the assay on R275C/Slo1WT/beta2.

Source of the values: PubChem BioAssay.
